Test results: PubChem BioAssay (NCATS)
Where “and” joins values, the source holds several entries; their conditions need not be identical. Equal values may be shown once. Inconclusive results are not listed. The source holds several records for some structures; these can differ, active in one and inactive in another. Calls of active or inactive are those of the source. Calls follow the shape of the dose curve; as a rule, active = well fitted curve in the direction sought with a large enough effect; inconclusive = small, poorly fitted or top-dose-only effect, or another doubt; inactive = no such curve, though single readings can be large; an effect the other way counts as inactive or inconclusive.

Legend:
[1] = Viability qHTS for spleen associated tyrosine kinase inhibitor (SYKi) drug resistant MV4-11 cells (AID 1963824); also: nearly all actives have a fitted effect of over 35% in size
In short: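 SYK inhibitor-resistant MV4-11 AML cells, 500 per well, added to predispensed compounds and incubated 72 hr at 37 C, 5% CO2. Viability measured by CellTiter-Glo luminescence after 10 min at room temperature.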

[2] = Cellular viability qHTS for adrenocortical cancer (ACC) cell line SW-13 (AID 1963989); settings: SW-13 ACC cells viability, CellTiter-Glo, 48 h; activity (max response): stronger effect = lower value; also: nearly all actives have a fitted effect of over 65% in size;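 as to activity (max response): cells grown in serum-free medium with ITS supplement; % is scaled to controls: 0 for no effect and ±100 for the full control effect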
In short: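 Viability was read as CellTiter-Glo luminescence after 48 h compound treatment (up to 46 uM final) of SW-13 cells grown serum-free; titration curves were fit with a four-parameter logistic model to give IC50 and efficacy.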

[3] = Cellular viability qHTS for adrenocortical cancer (ACC) cell line NCI-H295R (AID 1963990); also: nearly all actives have a fitted effect of over 60% in size
In short: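 CellTiter-Glo ATP luminescence, read 48 h after compound addition, measured viability of NCI-H295R adrenocortical cells grown serum-free with ITS. Final concentrations spanned up to 46 uM. Data normalized to DMSO and doxorubicin, fitted for IC50 and maximal response.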
Potency is read from the fitted curve at half-maximal effect.

SMILES | Potency [1] | Potency [2] | activity (max response) [2] | Potency [3]
C/C=C1\NC(=O)[C@H]2CSSCC/C=C\[C@H](CC(=O)N[C@H](C(C)C)C(=O)N2)OC(=O)[C@H](C(C)C)NC1=O | 0.0074 µM (active) | 0.0126 µM (active) | – | –
COc1cc(S(C)(=O)=O)ccc1Nc1nc2ccc(-c3ccc(NC(=O)[C@H](C)c4ccc(F)cc4)cc3)cn2n1 | 0.468 µM (active) | – | -19.6% (inactive) | –
C=C[C@H]1CN2CCC1C[C@@H]2C(O)c1ccnc2ccc(OC)cc12 (some centres undefined) | 14.8 µM (active) | – | 3.34% (inactive) | –
NC(=O)CC[C@@H](N)C(=O)O | inactive | – | 12.6% (inactive) | –
CC(=O)OCC1=C(C(=O)O)N2C(=O)[C@@H](NC(=O)CSc3ccncc3)[C@H]2SC1 | inactive | – | 10.5% (inactive) | –
O=C(NO)C1(CS(=O)(=O)c2ccc(Oc3ccc(Cl)cc3)cc2)CCOCC1 | 16.6 µM (active) | 25.1 µM (active) | – | –
CO[C@H]1/C=C/O[C@@]2(C)Oc3c(C)c(O)c4c(O)c(c(/C=N/N5CCN(C)CC5)c(O)c4c3C2=O)NC(=O)/C(C)=C\C=C\[C@H](C)[C@H](O)[C@@H](C)[C@@H](O)[C@@H](C)[C@H](OC(C)=O)[C@@H]1C | 18.6 µM (active) | – | -27.5% (inactive) | –
CCC(Cc1c(I)cc(I)c(N)c1I)C(=O)O (centres undefined) | inactive | – | 1.75% (inactive) | –
NS(=O)(=O)c1cc2c(cc1Cl)CN(C1CCCCC1)C2=O | inactive | – | 0.796% (inactive) | –
CCCC[C@@H](C=O)NC(=O)[C@H](CC(C)C)NC(=O)OCc1ccccc1 | 18.6 µM (active) | – | -4.14% (inactive) | –
C1=CC2C3C=CC(C3)C2C1 (centres undefined) | inactive | – | 5.69% (inactive) | –
COc1ccc(N(C)c2nc(C)nc3ccccc23)cc1 | 0.0042 µM (active) | 0.0112 µM (active) | – | –
C=CCN1C[C@H](C(=O)N(CCCN(C)C)C(=O)NCC)CC2c3cccc4[nH]cc(c34)C[C@H]21 (some centres undefined) | 16.6 µM (active) | – | -6.18% (inactive) | –
C/C(=C(\CCO)SS/C(CCO)=C(\C)N(C=O)Cc1cnc(C)nc1N)N(C=O)Cc1cnc(C)nc1N | inactive | – | 7.36% (inactive) | –
CN[C@@H](C)C(=O)N[C@@H]1C(=O)N(Cc2c(C)ccc3ccccc23)c2ccc(C#N)cc2N(C(C)=O)[C@H]1C | 13.2 µM (active) | – | 3.96% (inactive) | –
Clc1cccc(C(c2ccc3nc[nH]c3c2)n2ccnc2)c1 (centres undefined) | inactive and 18.6 µM (active) | – | 10.9% (inactive) and -12.2% (inactive) | –
Cc1cc(-c2ccccc2)nnc1NCCN1CCOCC1 | inactive | – | -11% (inactive) | –
Cc1c(NC(=O)c2cc(C(N)=O)nc3cc(F)ccc23)c(C(F)(F)F)nn1Cc1ccc(C#N)cc1 | inactive | – | -7.79% (inactive) | –
CCCCNc1c(C(=O)OCC)c(C)nc2c1cnn2CC | inactive | – | -16.9% (inactive) | –
COc1cccc(OCCCN)c1-c1cc(Nc2cnc(C#N)cn2)n[nH]1 | 0.0116 µM (active) | – | -3.44% (inactive) | –
CCC(=O)O[C@H]1[C@H](O[C@@H]2[C@@H](C)[C@H](O[C@H]3C[C@@](C)(OC)[C@@H](O)[C@H](C)O3)[C@@H](C)C(=O)O[C@H](CC)[C@@](C)(O)[C@H](O)[C@@H](C)C(=O)[C@H](C)C[C@@]2(C)O)O[C@H](C)C[C@@H]1N(C)C | inactive | – | 0.809% (inactive) | –

SMILES | Potency [1] | Potency [2] | activity (max response) [2] | Potency [3]
CN1CCN(CCCNc2ncc(Cl)c(-c3cc4c(C(=O)NC5CC5)cccc4s3)n2)CC1 | 18.6 µM (active) | – | 0.565% (inactive) | –
c1cc(Nc2cc(C3CC3)[nH]n2)nc(Nc2ccc3nc[nH]c3c2)n1 | 0.0184 µM (active) | 0.224 µM (active) | – | –
Cc1ccc(NC(=O)c2ccc3c(c2)OCCO3)cc1NC(=O)c1ccc2nc(OCCN3CCCC3)ccc2c1 | 0.0229 µM (active) | 0.802 µM (active) | – | –
C=CC(=O)N[C@H]1CN(c2nc(Nc3cn(C)nc3OC)c3ncn(C)c3n2)C[C@@H]1F | 18.6 µM (active) | 0.199 µM (active) | – | –
CC(C)C(=O)Nc1cccc(C2CN3CCSC3=N2)c1 (centres undefined) | inactive | – | -3.96% (inactive) | –
NC(=O)c1cc(F)cc2c1C(=O)N(C1CCN(C3CCC(F)(F)CC3)CC1)C2 | inactive | – | -0.81% (inactive) | –
CC(C)C(=O)OCc1cccc(OC(=O)[C@@H]2N3C(=O)[C@@H](NC(=O)Cc4ccccc4)[C@H]3SC2(C)C)c1 | 7.5 µM (active) | – | 14.5% (inactive) | –
CC[C@H](C)C(=O)O[C@H]1CCC=C2C=C[C@H](C)[C@H](CC[C@@H]3C[C@@H](O)CC(=O)O3)[C@H]21 | 4.68 µM (active) | – | -23.7% (inactive) | –
CCCCCCC[N+](CC)(CC)CCCCc1ccc(Cl)cc1 | 2.11 µM (active) | 5.8 µM (active) | – | –
COc1ccc([C@@H]2Sc3ccccc3N(CCN(C)C)C(=O)[C@@H]2OC(C)=O)cc1 | 7.5 µM (active) and inactive | – | -9.3% (inactive) and 4.69% (inactive) | –
C=CCSCC1Nc2cc(Cl)c(S(N)(=O)=O)cc2S(=O)(=O)N1 (centres undefined) | 10.6 µM (active) | – | 6.34% (inactive) | –
CN1CCCN=C1COC(=O)C(O)(c1ccccc1)C1CCCCC1 (centres undefined) | inactive | – | 6.26% (inactive) | inactive
CC(=O)OC(C)OC(=O)C(C)c1ccc(-c2ccccc2)c(F)c1 (centres undefined) | inactive | – | 9.22% (inactive) | inactive
NS(=O)(=O)c1ccc(Cc2c(-c3cccc(-c4ccccc4)c3)nn(-c3nc(C(=O)O)cs3)c2CC2CC2)cc1 | 10.5 µM (active) | 31.6 µM (active) | – | 28.2 µM (active)
CC1=C(/C=C/C(C)=C/C=C/C(C)=C\C(=O)O)C(C)(C)CCC1 | 6.61 µM (active) | – | -0.514% (inactive) | inactive
COc1ccc2cc(C=O)ccc2c1 | inactive | – | 8.85% (inactive) | inactive
O=C(Nc1nccs1)C(c1cc(F)ccc1O)N1Cc2ccccc2C1=O (centres undefined) | 16.6 µM (active) | – | -2.19% (inactive) | inactive
CCc1nnc(NS(=O)(=O)c2ccc(N)cc2)s1 | inactive | – | 4.19% (inactive) | inactive
Cc1cccc(Oc2cnc(=O)[nH]c2)c1 | inactive | – | 6.68% (inactive) | inactive
COCCOc1ccc(N2CCN(CCn3ncc4c3nc(N)n3nc(-c5ccco5)nc43)CC2)cc1 | 0.103 µM (active) | – | -19.9% (inactive) | inactive
O[C@@H](c1cc(C(F)(F)F)nc2c(C(F)(F)F)cccc12)[C@H]1CCCCN1 | 9.44 µM (active) | 16.4 µM (active) | – | 5.17 µM (active)

SMILES | Potency [1] | Potency [2] | activity (max response) [2] | Potency [3]
COc1cc([C@H]2Oc3cc([C@H]4Oc5cc(O)cc(O)c5C(=O)[C@@H]4O)ccc3O[C@@H]2CO)ccc1O | 18.6 µM (active) | – | 11.7% (inactive) and -16.7% (inactive) | inactive
CC(CNC1CCCCC1)OC(=O)c1ccccc1 (centres undefined) | inactive | – | -5.58% (inactive) | inactive
O=c1cc(N2CCOCC2)oc2c(-c3ccc4c(c3)OCCO4)csc12 | 0.59 µM (active) | 11.2 µM (active) | – | 2.51 µM (active)
CNCCc1ccccn1 | inactive | – | 13.5% (inactive) | inactive
O=C(Nc1ccc(Cl)cc1)Nc1ccc(Cl)c(C(F)(F)F)c1 | 7.5 µM (active) | 2.91 µM (active) | – | 1.84 µM (active)
Cc1cc(OI)c(C(C)C)cc1-c1cc(C(C)C)c(OI)cc1C | inactive | – | 11.4% (inactive) | inactive
CCC(C(=O)OCCN(CC)CC)c1ccccc1 (centres undefined) | inactive | – | 4.88% (inactive) | inactive
O=C(O)CCCC[C@@H]1SC[C@@H]2NC(=O)N[C@@H]21 | inactive | – | -0.523% (inactive) | inactive
CN1CC(=O)N2[C@H](c3ccc4c(c3)OCO4)c3[nH]c4ccccc4c3C[C@@H]2C1=O | inactive | – | 17.1% (inactive) and 13.1% (inactive) | inactive
CN[C@@H]1C[C@H]2O[C@@](C)([C@@H]1OC)n1c3ccccc3c3c4c(c5c6ccccc6n2c5c31)C(=O)N[C@H]4O | 0.0237 µM (active) | 0.376 µM (active) | – | 0.15 µM (active)
C[C@H]1CNCCCN1S(=O)(=O)c1cccc2cncc(F)c12 | inactive | – | -17.2% (inactive) | inactive
CC(=O)O[C@]1(C(C)=O)CC[C@H]2[C@@H]3C=C(Cl)C4=CC(=O)CC[C@]4(C)[C@H]3CC[C@@]21C | 11.9 µM (active) | – | -0.809% (inactive) | inactive
CNCCCOc1cc(F)c(-c2c(Cl)nc3ncnn3c2N[C@@H](C)C(F)(F)F)c(F)c1 | 0.0372 µM (active) | 0.0501 µM (active) | – | 0.112 µM (active)
O=S(=O)(NCCNC/C=C/c1ccc(Br)cc1)c1cccc2cnccc12 | 9.2 µM (active) and 11.8 µM (active) | 31.6 µM (active) | – | 28.2 µM (active)
Nc1cccc2c1CN([C@H]1CCC(=O)NC1=O)C2=O | inactive | – | -17.5% (inactive) | inactive
CC(=O)CC/C=C(\C)CC/C=C(\C)CC/C=C(\C)CCC=C(C)C | inactive | – | 9.79% (inactive) | inactive
CCOC(=O)NNc1ccc(N(CC)CC(C)O)nn1 (centres undefined) | inactive | – | -8.2% (inactive) | inactive
C#C[C@]1(O)CC[C@H]2[C@@H]3CCc4cc(OC)ccc4[C@H]3CC[C@@]21C | 13.3 µM (active) | – | 5.57% (inactive) and 4.24% (inactive) | inactive
CC(NN)c1ccccc1 (centres undefined) | inactive | – | -4.01% (inactive) | inactive
CC/C(=C(\c1ccccc1)c1ccc(OCCN(C)C)cc1)c1ccccc1 | 10.8 µM (active) and 18.8 µM (active) | 6.31 µM (active) | – | 11.2 µM (active) and 16.4 µM (active)
